# Experimental data reported in PubChem BioAssay (NCI).
# Compounds without any hit were thinned out: in the full panel of roughly 83,000, 20% have a hit.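 Interpretation: 100, growth as untreated; towards 0, rising growth inhibition; 0, no net growth; 0 to -100, cell death. Compounds scoring below 10 were considered active.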 Values without a mark were called inactive. Activity calls are given as the source filed them.
# How the values were obtained:
# Assay in all cases: NCI-60 one-dose screen, 48 h (100 = growth as untreated, 0 = no growth, -100 = all killed)
# Conditions in all cases: 10 µM unless noted
# [1] = system: SR leukemia
# [2] = system: RPMI-8226 leukemia
# [3] = system: OVCAR-8 ovarian
# [4] = system: OVCAR-5 ovarian
# [5] = system: SK-OV-3 ovarian
# [6] = system: IGROV1 ovarian
# [7] = system: OVCAR-3 ovarian
# [8] = system: HS 578T breast
# [9] = system: NCI/ADR-RES ovarian
SMILES,growth [1],growth [2],growth [3],growth [4],growth [5],growth [6],growth [7],growth [8],growth [9]
COc1ccc(/C=C/C=C\C(=O)c2ccc(-n3ccnc3)cc2)cc1,82.1%,71.5%,86.4%,103%,97%,93.5%,96.7%,91.1%,104%
[2H]C1([2H])CCN(C(=O)C2CC2)c2cc(NS(=O)(=O)c3ccc(-c4cccc(C(N)=O)c4)cc3)ccc21,38.1%,37.1%,53.9%,60.6%,26.1%,32.4%,12.4%,18.7%,95%
O=C(Nc1cccc2cccnc12)c1cc(C(=O)c2ccc(Cl)cc2)n2ccc(-c3ccncc3)cc12,125%,103%,97.8%,98.9%,92.1%,89.1%,111%,89.6%,105%
C[n+]1cccc(NC(=O)c2ccc3ccc4ccc(C(=O)Nc5ccc[n+](C)c5)nc4c3n2)c1,75%,61.5%,62.5%,79.5%,8.34% (active),32.3%,62.4%,74.7%,101%
O=S(=O)(/N=c1/n(-c2ccccc2)nc2n1CCN2C1=NCCN1)c1ccc(-c2ccccc2)cc1,67.4%,96.8%,103%,96.6%,100%,95.4%,101%,93.4%,104%
CCOC(=O)c1cc(C(=O)c2ccc(OC)c(OC)c2)n2ccc(-c3ccccn3)cc12,75.8%,72.9%,37%,84%,6.14% (active),54.7%,78.5%,64.2%,65.6%
N#C/C(C(=O)c1ccccc1)=C1/C(=O)Nc2ccc(Br)cc21,101%,102%,99.5%,107%,85.7%,90.9%,107%,92.5%,98.8%
CC(=O)n1cc(C=O)c2ccccc21,97.3%,97.6%,86.7%,104%,116%,112%,104%,104%,96.4%
C=C(C)[C@@H]1CC[C@]2(COCCC#N)CC[C@]3(C)[C@H](CC[C@@H]4[C@@](C)(CCCNCCC#N)[C@H](C(=C)C)CC[C@]43C)[C@@H]12,19.1% [100 µM],-37.1% [100 µM] (active),3.88% [100 µM] (active),36.7% [100 µM],65.1% [100 µM],7.81% [100 µM] (active),-0.365% [100 µM] (active),22.2% [100 µM],46.3% [100 µM]
C=C(C)[C@@H]1CC[C@]2(C)[C@H](CC[C@@H]3[C@@H]([C@@](C)(O)CCC=C(C)C)CC[C@]32C)[C@@]1(C)CCC(=O)O,21.4% [100 µM],0.565% [100 µM] (active),14.8% [100 µM],3.52% [100 µM] (active),18.4% [100 µM],-24.2% [100 µM] (active),-70.2% [100 µM] (active),-16.7% [100 µM] (active),6.42% [100 µM] (active)
Cc1cc(C)c(S(=O)(=O)/N=c2/n(-c3ccccc3)nc3n2CCN3C2=NCCN2)c(C)c1,39.9%,76%,86.7%,86.5%,83.2%,65.5%,88.7%,79.3%,89.1%
O=C(N=c1n(-c2ccccc2)nc2n1CCN2C1=NCCN1C(=O)c1ccc(Cl)cc1)c1ccc(Cl)cc1,73.9%,73.2%,78.7%,88.8%,92.9%,59%,53.6%,82.7%,73.3%
NC(=O)CC1C=CCC1 (stereo not drawn),106%,96.5%,84.7%,96.7%,105%,107%,111%,110%,109%
CCOc1cc(/C=N\NC(=O)N/N=C/c2ccc(O)c(OCC)c2)ccc1O,12.2%,32.8%,52%,66.8%,16.2%,59.4%,-34.7% (active),-2.98% (active),51.6%
O=C1Nc2ccccc2/C1=C/C(=O)c1ccc(N2CCCCC2)cc1,16.9%,26.9%,54.9%,104%,100%,50%,10.4%,93.4%,90.3%
C=C(C)[C@@H]1CC[C@]2(C(=O)NCCCN)CC[C@]3(C)[C@H](CC[C@@H]4[C@@]5(C)CC[C@H](O)C(C)(C)[C@@H]5CC[C@]43C)[C@@H]12,23.7% [100 µM],-6.66% [100 µM] (active),-3.81% [100 µM] (active),-47.7% [100 µM] (active),-27.2% [100 µM] (active),-6.94% [100 µM] (active),-45.9% [100 µM] (active),-4.98% [100 µM] (active),-9.52% [100 µM] (active)
C=CCc1nc2ccccc2s1,98.9%,92.4%,98%,101%,110%,74.6%,114%,102%,111%
